High-throughput results (PubChem BioAssay)
Only some compounds are listed: those with a hit (about 18% of all), similar ones and a draw of the others.
TDP1 inh = TDP1 (human) enzyme inhibition; AID 485290; recombinant TDP1, AlphaScreen DNA substrate cleavage; hit rate 0.28% among 350,000; Potency, µM (doses to about 130 µM), for inactives: at the top dose activity change, negative = inhibition, usual class: inhibitors; also: potency is read from the fitted curve at half-maximal effect; nearly all actives have a fitted effect of over 40% in size
Target sequence (Q9NUW8 whole entry, looked up): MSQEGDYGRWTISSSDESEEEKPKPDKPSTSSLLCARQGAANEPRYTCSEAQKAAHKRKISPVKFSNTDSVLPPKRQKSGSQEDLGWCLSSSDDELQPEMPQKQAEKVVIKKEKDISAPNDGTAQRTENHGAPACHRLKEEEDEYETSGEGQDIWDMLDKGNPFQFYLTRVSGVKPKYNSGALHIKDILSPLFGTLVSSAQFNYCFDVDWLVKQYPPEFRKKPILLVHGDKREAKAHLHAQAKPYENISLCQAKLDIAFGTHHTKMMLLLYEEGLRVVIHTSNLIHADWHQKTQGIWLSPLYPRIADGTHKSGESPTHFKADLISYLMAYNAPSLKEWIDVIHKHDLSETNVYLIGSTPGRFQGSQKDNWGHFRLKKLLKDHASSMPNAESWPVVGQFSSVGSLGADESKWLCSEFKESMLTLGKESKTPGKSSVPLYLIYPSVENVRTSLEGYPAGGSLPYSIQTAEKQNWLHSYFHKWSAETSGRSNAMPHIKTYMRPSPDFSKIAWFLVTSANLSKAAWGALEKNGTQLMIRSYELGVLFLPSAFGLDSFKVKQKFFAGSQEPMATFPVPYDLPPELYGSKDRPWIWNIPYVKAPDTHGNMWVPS
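Recombinant E. coli-expressed Tdp1 (1 nM) preincubated with compound 15 min at RT, then 5'-biotin/3'-phosphotyrosine-FITC DNA substrate (15 nM) added for 5 min. AlphaScreen beads (10 ug/ml) added, 10 min RT; tyrosine-FITC cleavage read as signal loss.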
TDP1 cell noCPT = qHTS for Inhibitors of human tyrosyl-DNA phosphodiesterase 1 (TDP1): qHTS in cells in absence of CPT | DT40 Tdp1-/- hTDP1 cells, no CPT, ATP luminescence, 48 h | Potency, µM (highest dose often 46.2 µM), without a hit: at the top dose activity change, negative = growth inhibition, actives largely listed as inhibitors | hit rate 15% among 420,000 | AID 686978, 2013; also: potency is read from the fitted curve at half-maximal effect; nearly all actives have a fitted effect of over 55% in size
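Chicken DT40 Tdp1-/- cells complemented with human TDP1, screened without camptothecin (DMSO vehicle only), 400 cells/well. Compounds pin-transferred, cells incubated at 37 °C for at least 48 hr. Growth read as ATP-dependent luminescence (CellTiter-Glo, 30 min at RT).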
TDP1 cell CPT = growth inhibition of DT40 Tdp1-/-;hTDP1 cells with camptothecin (screen for TDP1 inhibitors); chicken DT40 Tdp1-/-;hTDP1 cells + 20 nM CPT, ATP luminescence, 48 h; Potency, µM (titrated, usually from 46.2 µM), inactives show at the top dose activity change, negative = growth inhibition, actives largely listed as inhibitors; hit rate 12% among 420,000; also: potency is read from the fitted curve at half-maximal effect; nearly all actives have a fitted effect of over 55% in size
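Cell growth measured by CellTiter-Glo luminescence after a minimum 48 h, 37 C compound exposure with 20 nM CPT in Tdp1-knockout DT40 cells stably expressing hTDP1, seeded 400/well; qHTS titration format.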
IL-1B inflam inh = inhibitors of inflammasome signaling (IL-1 beta secretion); activity change, % at 57.5 µM; hit rate 4.7% among 360,000; THP-1 LPS/ATP IL-1B secretion, AlphaLISA, 16 h; active compounds read low; in the data active = activity change below about -50%; inconclusive = mostly about -30% to -49%
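Secreted IL-1B measured by AlphaLISA bead assay after 16 h compound exposure of THP-1 cells; compounds (final up to 57.5 uM) added 1 h before LPS (250 ng/mL) and ATP (1.25 mM) stimulation; lower signal means less secretion.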
CtBP-E1A inh = CtBP/E1A binding inhibition. activity change, % (no concentration beside the values). AlphaScreen GST-E1A/His-CtBP binding, 1536-well; active compounds read low. hit rate 0.49% among 340,000; in the data active = activity change below about -65%; inconclusive = mostly about -30% to -63%
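GST-E1A and His-tagged CtBP (125 nM each as 5X stock) were preincubated with pin-transferred compound for 2 h at 37 °C in the dark, then glutathione donor and nickel acceptor beads were added for 1 h before AlphaScreen reading.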
Six1-Eya2 blk = inhibitors of human Six1/Eya2 interaction. Q15475+O00167. AlphaScreen GST-Six1/His-Eya2 binding, biochemical; active compounds read low. activity change, % (test concentration not listed). hit rate 0.56% among 360,000; in the data active = activity change below about -65%; inconclusive = mostly about -30% to -63%
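Compounds are tested against tagged Six1 and Eya2 proteins bridged by glutathione donor and nickel acceptor beads; after a one-hour incubation at 37 °C without light, AlphaScreen emission is recorded.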
Numbers without * were called inactive; ? = inconclusive; . = no result shown; ! = not active in a repeat; [ ] = dose if it differs, or a comment. Unless noted, calls follow the shape of the dose curve; as a rule, active = well fitted curve in the direction sought with a large enough effect; inconclusive = small, poorly fitted or top-dose-only effect, or another doubt; inactive = no such curve, though single readings can be large; an effect the other way counts as inactive or inconclusive. % is scaled to controls: 0 for no effect and ±100 for the full control effect.

SMILES	TDP1 inh	TDP1 cell noCPT	TDP1 cell CPT	IL-1B inflam inh	CtBP-E1A inh	Six1-Eya2 blk
COc1ccc(NC(=O)c2oc3ccccc3c2NC(=O)C2CC2)cc1	0%	?	?	?	2	-1
COc1ccccc1NC(=O)CN(c1ccc(C23CC4CC(CC(C4)C2)C3)cc1)S(C)(=O)=O	5%	15µM*	13µM*	-2	-12	-11
CCc1c(C)nc2c(C#N)c[nH]n2c1=O	5%	-1%	-22%	31	-77*	?
COc1ccc([C@@]23Oc4cc(OC)cc(OC)c4[C@]2(O)[C@H](O)[C@H](C(=O)N(C)C)[C@H]3c2ccccc2)cc1	.	0.0092µM*	0.0073µM*	-3	6	10
COc1cccc(-c2cnc(C(O)c3ccccc3)[nH]2)c1 (stereo not given)	.	-12%	-18%	0	-10	-9
Cc1ccc(C(=O)N/C(=C/c2ccco2)C(=O)OCN2C(=O)c3ccccc3C2=O)cc1	1%	-16%	-22%	0	1	11
C=CC1=C(C(=O)O)N2C(=O)[C@@H](NC(=O)/C(=N/OCC(=O)O)c3csc(N)n3)[C@H]2SC1 (stereo in doubt)	.	-1%[21.1 µM]	-10%[21.1 µM]	.	.	.
CCOc1ccc(S(=O)(=O)N2CCN(c3nc(-c4ccccc4)nc4ccccc34)CC2)cc1	0%	-16%	5%	.	.	.
O=C(C(Cc1ccccc1)n1cccc1)N1CCc2ccccc21 (stereo not given)	11%	?	?	-10	4	-15
CC(=O)CSc1nnc2c3ccccc3nc(C(C)(C)C)n12	5%	-16%	-11%	8	-9	-2
Cc1ccc(C)c(N2CCN(C(=O)C(Cc3ccccc3)n3cccc3)CC2)c1 (stereo not given)	5%	23µM*	23µM*	8	-13	-17
Cc1cc(C(C)(C)C)cc(C)c1CCNC(=O)c1c(C)noc1C	9%	26µM*	29µM*	-5	-1	-20
COc1cccc(NC(=O)c2oc3ccccc3c2NC(=O)Cc2cccc(C)c2)c1	-1%	18µM*	23µM*	.	.	.
CCN1C(=O)c2ccccc2Sc2ccc(C(=O)NCCC(C)C)cc21	.	-24%	2%	-12	-10	0
NC(N)=Nc1nc(CCN2C(=O)c3ccccc3C2=O)cs1	-4%	-23%	?	7	-3	-3
O=C(CSc1nnc2ccc(-c3cccnc3)nn12)Nc1ccc(F)cc1F	-2%	-5%	-8%	23	-8	-8
CC1(CCc2ccccc2)NC(=O)N(CC(=O)O)C1=O (stereo not given)	.	?	?	3	9	0
Cc1onc(-c2ccccc2Cl)c1C(=O)NCc1ccccc1F	2%[56.1 µM]	11%	14%	3	6	6
CC1CC(c2ccccc2)n2nc(NC(=O)c3ccco3)nc2N1 (stereo not given)	-2%	-4%	2%	-11	3	1
Cc1ccc(CNC(=O)C2CCN(C(=O)c3cnn(-c4ccccc4)c3-n3cccc3)CC2)cc1	-1%	9.2µM*	12µM*	.	.	.
COc1cc(NC(=O)c2ccc(NC3=NC4CS(=O)(=O)CC4S3)cc2)cc(OC)c1OC (stereo not given)	.	18%	-10%	7	-13	-4
COc1cccc(C(=O)Nc2nc(-c3ccncc3)cs2)c1	-5%	?	-9%	0	-6	-5
Cc1cc(NC(=O)C2COc3ccccc3O2)no1 (stereo not given)	-3%	-26%	-25%	3	-9	8
COc1cc2c(cc1OC)C(COc1cc(C)cc(C)c1)N(C(=O)COc1ccccc1)CC2 (stereo not given)	8%	23µM*	?	.	.	.
COc1ccc2c(-c3ccccc3)cc(SCC(N)=O)nc2c1	4%	21µM*	-27%	-10	-2	-2
SMILES	TDP1 inh	TDP1 cell noCPT	TDP1 cell CPT	IL-1B inflam inh	CtBP-E1A inh	Six1-Eya2 blk
Cc1cc(-c2ccnc(-n3ncc(C(=O)NCC4CCCO4)c3C3CC3)n2)c(C)s1 (stereo not given)	.	?	-2%[9.04 µM]	.	.	.
CCN(C[C@H]1N[C@@](Cc2ccccc2)(C(=O)OC)[C@H]2C(=O)N(C)C(=O)[C@@H]12)S(=O)(=O)c1ccc(C(C)(C)C)cc1	2%	18µM*	?	11	4	3
Cc1ccc(NCSc2ccc(Cl)cc2)cc1	.	?	?	?	-16	-28
O=C(Nc1ccc(Cl)cc1)OCc1cn(-c2ccccc2)nn1	-6%	5%	8%	0	5	0
O=C(Cc1ccsc1)NCC(=O)Nc1ccc(F)c(F)c1	5%	18%	3%	13	-1	3
O=C(Nc1ccc(OCC(F)(F)C(F)F)c(C(F)(F)F)c1)c1ccc(Cl)cc1	.	?	23µM*	-104*	9	23
NC(=O)c1ncn([C@@H]2O[C@H](CNCc3ccccc3C#Cc3ccccc3)[C@@H](O)[C@H]2O)n1	.	-18%	-26%	12	-1	-1
COC(=O)c1ccc(NC(=O)c2ccc3c(c2)C(=O)N(Cc2cccnc2)C3=O)cc1	1%	-2%	-18%	33	2	-9
CN1CCN(Cc2ccc(Sc3ccc(Cl)cc3)c([N+](=O)[O-])c2)CC1	11%	15µM*	?	-92*	?	-16
Cc1ccc(SSc2cc(C)ccc2N)c(N)c1	12%	8.2µM*	7.3µM*	-108*	?	?
CCOc1cc(N2CCOCC2)c(OCC)cc1NC(=O)COc1ccccc1[N+](=O)[O-]	2%	?	-10%	-80*	-5	0
CCOc1ccccc1N1CC(c2nc3ccccc3n2CCCCOc2cc(C)ccc2C)CC1=O (stereo not given)	5%	?	26µM*	.	.	.
CNC(=O)c1ccc(NC(=O)/C=C/c2cccc(F)c2)cc1	-1%	7%	8%	?	-12	9
CSc1nc(NC(C)(C)C)nc(N2CCOCC2)n1	-2%	?	?	-17	-2	-3
CC1=C(/C=C/C(C)=C\C=C\C(C)=C\C(=O)O)C(C)(C)CCC1	11%	26µM*!	-13%[4.12 µM]	.	.	.
CCN(CC)Cc1c[nH]c2c(C(=O)OC)cccc12	-5%	2%	-3%	11	-20	3
CCN(C(=O)c1cc(S(=O)(=O)N2CCCCC2)c[nH]1)c1ccc(OC)cc1	-5%	23µM*	9.2µM*	-9	1	0
CCOC(=O)[C@]12Cc3c(cc(OC)c(OC)c3OC)[C@H]1N(Cc1ccccc1)C(=O)c1cc(F)c(F)cc12	.	26µM*	?	-68*	-2	-9
S=C(NCCc1c[nH]c2ccccc12)NC1CCCCC1	7%	?	?	-52*	-6	-6
Cc1nc(N2CCN(c3ccccc3)CC2)[nH]c(=O)c1CCC(C)C	3%	-18%	7%	-7	-9	-2
